# Screening results deposited in PubChem by National Center for Advancing Translational Sciences (NCATS).
# Most compounds without a hit are left out; they make up all but 12% or so of the library.
# Sm TGR inh = inhibitors of Schistosoma mansoni thioredoxin glutathione reductase; Q962Y6; purified TGR, DTNB reduction, TNB absorbance 405 nm; Potency, µM (titrated, usually from 114 µM), for the others: at the highest dose activity change, negative = inhibition, hits mostly inhibitors; 360,000 compounds, 3% hits; AID 485364; note: % is set by controls: 0 for no effect and ±100 for the full control effect; nearly all actives have a fitted effect of over 60% in size
#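 Kinetic colorimetric format: TGR-catalysed, NADPH-driven DTNB reduction monitored via TNB absorbance. Enzyme dispensed at 20 nM; compound exposure 15 min at room temperature before reaction start.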
# Pf growth 48h = inhibits P. falciparum growth in the first generation, 48 h; 310,000 compounds, 5.9% hits; P. falciparum luciferase growth in erythrocytes, 48 h; Potency, µM (doses to about 28.7 µM), for the others: at the top dose activity change, negative = inhibition, most hits filed as inhibitors; note: % is set by controls: 0 for no effect and ±100 for the full control effect
#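 Firefly luciferase activity from engineered P. falciparum reports growth; inhibitors lower the luminescent signal. Cultures contained 2% hematocrit erythrocytes at 0.1% final parasitemia.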
# AmpC inh no detg = AmpC beta-lactamase inhibition without detergent; Potency, µM (highest dose often 57.1 µM), inactives show at the top dose activity change, negative = inhibition, usual class: inhibitors; P00811; 330,000 compounds, 0.52% hits; AmpC nitrocefin hydrolysis, absorbance 480 nm, 0.0001% Triton;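 note: plate controls were no compound for no effect and no enzyme for full effect; nearly all actives have a fitted effect of over 20% in size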
# Target sequence (P00811 whole entry, looked up): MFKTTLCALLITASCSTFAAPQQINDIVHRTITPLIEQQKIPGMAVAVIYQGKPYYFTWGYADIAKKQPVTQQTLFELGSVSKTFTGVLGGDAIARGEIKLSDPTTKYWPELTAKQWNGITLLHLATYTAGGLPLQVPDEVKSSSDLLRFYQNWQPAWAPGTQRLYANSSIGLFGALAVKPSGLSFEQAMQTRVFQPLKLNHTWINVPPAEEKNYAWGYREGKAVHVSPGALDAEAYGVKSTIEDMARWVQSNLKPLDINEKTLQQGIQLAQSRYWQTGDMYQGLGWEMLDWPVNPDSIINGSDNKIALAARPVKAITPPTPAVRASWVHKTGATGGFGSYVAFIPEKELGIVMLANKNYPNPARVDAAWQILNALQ
#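 20 mM phosphate pH 7.0 + 0.01% (detergent screen) or 0.0001% Triton X-100; 5.3 nM AmpC reagent; cpd preinc 15 min RT; nitrocefin (800 uM stock) to start; A480 q20 s × 4 min; Activity was normalised to no-enzyme and no-compound control wells.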
# AmpC detergent = AmpC beta-lactamase inhibition with detergent present; Potency, µM (top dose mostly 114 µM), for inactives: top-dose activity change, negative = inhibition, hits mostly inhibitors; AmpC hydrolysis of nitrocefin, absorbance 480 nm, 0.01% Triton; 370,000 compounds, 0.041% hits; AID 485294; P00811;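 note: 0% = no-compound wells and -100% = no-enzyme wells; nearly all actives have a fitted effect of over 25% in size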
#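 AmpC (5.3 nM in the dispensed reagent) in 20 mM phosphate pH 7.0 with 0.01% (detergent screen) or 0.0001% Triton X-100 was preincubated with compounds for 15 min at room temperature. Nitrocefin was then added from an 800 uM solution, and hydrolysis was followed at 480 nm.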
# Pf growth 96h = P. falciparum growth inhibition at 96 hours; Potency, µM (titrated, usually from 28.7 µM), for inactives: top-dose activity change, negative = inhibition, hits mostly inhibitors; 320,000 compounds, 6.9% hits; P. falciparum luciferase reporter growth, 96 h; AID 504834; note: % is set by controls: 0 for no effect and ±100 for the full control effect
#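 96 h incubation, 37 C, 5% CO2, of luciferase-reporter P. falciparum-infected RBCs (2% hematocrit, 0.05% parasitemia final) with test compounds; endpoint luminescence.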
# SARS PLpro yeast = SARS-CoV PLP inhibition in yeast; Potency, µM (top dose mostly 32.9 µM), for inactives: at the highest dose activity, positive = growth rescue, hits mostly activators; AID 485353; 330,000 compounds, 0.19% hits; S. cerevisiae expressing SARS-CoV PLpro, growth rescue; calls by dose curve; note: 0% is about no effect; nearly all actives have a fitted effect of over 55% in size
# * marks the source's active call; other numbers are inactive results; ? = inconclusive; · = no result given. Unless noted, calls come from the whole dose curve; as a rule, active = well fitted curve in the direction sought with a large enough effect; inconclusive = small, poorly fitted or top-dose-only effect, or another doubt; inactive = no such curve, though single readings can be large; an effect the other way counts as inactive or inconclusive. Potency is the fitted concentration of half-maximal effect.
SMILES,Sm TGR inh,Pf growth 48h,AmpC inh no detg,AmpC detergent,Pf growth 96h,SARS PLpro yeast
Cc1ccc(Nc2sc(C(=O)c3ccccc3)c(N)c2S(=O)(=O)c2ccccc2)cc1Cl,7%,·,·,17%,·,·
C#CCOCCOCCOCCNc1nc(N2CCN(C(=O)[C@H](Cc3ccc(O)cc3)n3cc([C@@H](N)C(C)CC)nn3)CC2)nc(N2CCN(C(=O)[C@H](Cc3cc4ccccc4[nH]3)n3cc([C@@H](N)Cc4ccc(O)cc4)nn3)CC2)n1 (stereo not given in full),0%,10µM*,163%,-1%,?,0%
CC(C)CCNC(=O)c1cc(-c2ccco2)nc2ccccc12,40µM*,-22%,62%,0%,·,-3%
CCc1sc(N(C(=O)Cc2ccccc2)c2ccc(F)cc2)nc1-c1ccccc1,1%,·,-14%,2%,27%,-5%
CCOC(=O)C1CCN(C(=O)Cn2ncc3c4ccccc4n(Cc4ccccc4)c3c2=O)CC1,5%,·,·,12%,·,·
NS(=O)(=O)c1ccc(NC(=O)c2ccc(-c3ccccc3)cc2)cc1,13%,-3%,-55%,-7%,?,-1%
COc1cc([N+](=O)[O-])c2ncsc2c1,1%,14%,-9%,-4%,19%,14%
CCc1ccc(CN2CCN(S(=O)(=O)Cc3ccccc3)CC2)cc1,34%,1%,-54%,?,3.3µM*,5%
COc1ccc(N2CCOCC2)c(NC(=O)c2cccc3ccccc23)c1,0%,3.7µM*,5%,?,7%,-9%
CC1CN(S(=O)(=O)c2csc(C(=O)Nc3ccccc3)c2)CC(C)O1 (stereo not given),4%,0%,-9%,4%,33%,0%
CCCCNC(=O)Cn1c(=O)c2c(ncn2CCC(C)C)n(Cc2ccccc2)c1=O,43%,?,-8%,5%,2.3µM*,-3%
CC(=N\O)/C(CN(C)C)=N/O,0%,20%,·,-9%,10µM*,·
O=C(O)c1ccc(O)cc1O,-5%,21%,-11%,-1%,?,-21%
COc1ccc(-c2cc(C(=O)N3CCN(c4ccccc4O)CC3)c3ccccc3n2)cc1,-17%,?,-27%,-1%,-114%,-3%
C/C(=N\NC(=O)c1nnn(-c2nonc2N)c1CN(C)c1ccccc1)c1cccs1,5%,-8%,?,-7%,33%,0%
CCOc1ccc(NC(=O)C2=NN(c3ccccc3)C(=O)CC2)cc1S(=O)(=O)N1CCCCC1,6%,12µM*,78%,1%,?,-4%
COc1ccc(-c2ccc(C#N)c(SCC(=O)NCc3ccco3)n2)cc1OC,32µM*,?,-1%,4%,?,-1%
COc1ccc(-c2onc(C)c2-c2cnn(-c3ccccc3)c2)c(O)c1,12%,12µM*,-14%,-9%,4%,-1%
CCc1cc(=O)oc2c(C)c(OC(C)C(=O)NC3CC(C)(C)NC(C)(C)C3)ccc12 (stereo not given),-10%,?,-15%,-11%,?,-12%
CCOC(=O)c1cc(NC(=O)c2ccccc2)c(=O)oc1C(F)(F)F,-24%,?,-24%,-10%,-18%,-4%
Cc1cc(-c2ccccc2)nn1-c1nc2c(c(=O)[nH]c(=O)n2C)n1C,-8%,2%,-11%,?,?,-3%
CC(C)(C)NC(=O)CSc1nc2ccccc2c(=O)[nH]1,7%,12µM*,-13%,-1%,77%,1%
CCOC(=O)C1CCCN(CC(=O)c2ccc(F)cc2)C1 (stereo not given),18µM*,8%,-15%,-2%,12%,1%
Cc1cccc(Cn2c(Sc3nc(C)cs3)nc3c2c(=O)[nH]c(=O)n3C)c1,9%,-21%,-13%,-10%,1.7µM*,0%
CCC(=NCc1cc(OC)cc(OC)c1)c1c(O)n(C2CCCCC2)c(=O)[nH]c1=O,18%,?,-8%,-1%,0.83µM*,-1%
Cc1ccc(NC(=O)c2ccc3oc(=O)c(S(=O)(=O)c4ccccc4)cc3c2)cc1C,-1%,·,·,-8%,·,·
CN1CCN(C(=O)/C(=C/c2cn(S(=O)(=O)N(C)C)c3ccccc23)NC(=O)c2ccccc2)CC1,0%,?,126%,?,12µM*,0%
